Holding throughout (assay): NCI-60 one-dose screen, 48 h (100 = growth as untreated, 0 = no growth, -100 = all killed)
What all share (settings): 10 µM unless noted

For experiment [1], the system named is BT-549 breast.
Experiment [2] has as its system MDA-MB-435 melanoma.
The subject of experiment [3] is SW-620 colon.
Experiment [4] has as its system MCF7 breast.
Experiment [5] concerns HCT-116 colon.
In experiment [6] the test system is HCC-2998 colon.
The test system of experiment [7] is KM12 colon.

This is part of a sample that, as a whole, favours compounds with a hit. Of some 83,000 tested, about 20% had one in any assay.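 A percent growth of 40 corresponds to 60% growth inhibition; 0 means no net growth; -100 means all cells died. Active threshold: below 10.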 Values without a mark were called inactive. Calls of active or inactive are those of the source.

Consider `COc1cc(C(=O)Nc2cc(OC)c3ccn(C)c3c2)cc2c1C[C@]1(C)CC[C@@H](O)C(C)(C)[C@H]1O2`, for which the growth in experiment [1] was 8.8% (active); in experiment [2], -36.1% (active); in experiment [3], 2.19% (active); in experiment [4], 6.32% (active); in experiment [5] it was 12.6%; in experiment [6], 37.4%. Also, in experiment [7], the growth was 27%.
As for `CCOC(=O)c1c(C)nc2c(c1N)/C(=C/c1cccs1)C(=O)N2c1ccc(OC)cc1`, the growth in experiment [1] was 45.9%; in experiment [2], 59.9%; in experiment [3] it was 67.6%; in experiment [4], 25%; in experiment [5], 20.9%; in experiment [6] it was 80.7%. Besides, the growth in experiment [7] is 70.2%.
Consider `CN1CC=C(c2cc(NC(=O)Nc3ccc(Oc4ccnc(NC(=O)C5CC5)c4)c(F)c3)cc(C(F)(F)F)c2)CC1`, for which the growth was -11.2% (active) in experiment [1]; -12.4% (active) in experiment [2]; -0.0556% (active) in experiment [3]; -17.1% (active) in experiment [4]; -10.7% (active) in experiment [5]; 11.8% in experiment [6]. The growth in experiment [7] is -11.2% (active).
As to `O=CN1N=C(c2ccc(Cl)cc2)CC1c1cccc(Nc2ccnc3cc(C(F)(F)F)ccc23)c1` (stereo not drawn), the growth in experiment [1] was 53.9%; in experiment [2], 54.3%; in experiment [3], 89.8%; in experiment [4], 38%; in experiment [5] it was 56.3%; in experiment [6], 76.7%. The growth in experiment [7] was 59.2%.
As to `Nc1c(C(=O)Nc2ccccc2)sc2nc3c(cc12)CN(C(=O)OCc1ccccc1)CC3`, the growth is 52.1% in experiment [1]; -8.75% (active) in experiment [2]; 30.1% in experiment [3]; 21.1% in experiment [4]; 28.7% in experiment [5]; 77.5% in experiment [6]. For the same molecule, the growth in experiment [7] is 39.1%.
As for `CC(=O)c1ccc(NC(=O)CSc2nnc(-c3cc(-c4ccc(Cl)cc4)nc4ccccc34)o2)cc1`, the growth in experiment [1] is 79.7%; in experiment [2], 85.5%; in experiment [3] it was 75.6%; in experiment [4], 55.8%; in experiment [5], 20.8%; in experiment [6], 101%. For the same molecule, the growth in experiment [7] is 89.3%.
Take `COc1cc(-c2csc(NC(=O)Nc3cc(Cl)cc(Cl)c3)n2)cc(OC)c1OC`: the growth in experiment [1] was 11.5%; in experiment [2] it was 27.1%; in experiment [3], -26.4% (active); in experiment [4], 8.04% (active); in experiment [5], -28.9% (active); in experiment [6], 70.8%. In experiment [7], the growth was 18.5%.
`COC(=O)/C=C/c1cc(OC(C)=O)c2c(c1)C(C(=O)OC)C(c1ccc(OC(C)=O)c(OC(C)=O)c1)O2` (stereo not drawn): the growth was -4.09% (active) in experiment [1]; -26.1% (active) in experiment [2]; 20.5% in experiment [3]; 10% in experiment [4]; 9.77% (active) in experiment [5]; 25.5% in experiment [6]. Moreover, the growth in experiment [7] is 16.5%.
Turning to `CCCn1c2cc(OCc3cn(-c4ccc(Br)cc4)nn3)ccc2c2ccnc(C)c21`, the growth in experiment [1] is 90.2%; in experiment [2] it was 85.4%; in experiment [3], 47.4%; in experiment [4], 62.4%; in experiment [5] it was 54.7%; in experiment [6] it was 83.4%. The growth in experiment [7] is 67.6%.
On to `Cc1cc(Cl)cc(CN(Cc2ccccc2)Cc2c(O)ccc3ccccc23)c1O`, for which the growth was 99% in experiment [1]; 112% in experiment [2]; 105% in experiment [3]; 85% in experiment [4]; 111% in experiment [5]; 91.5% in experiment [6]. In addition, the growth in experiment [7] was 99.9%.
As to `c1ccc(Sc2ncccn2)nc1`, the growth is 137% in experiment [1]; 104% in experiment [2]; 95.3% in experiment [3]; 93.2% in experiment [4]; 99.3% in experiment [5]; 101% in experiment [6]. The growth in experiment [7] was 106%.
Take `CCOC(=O)c1c(C)nc2c(c1N)/C(=C/c1ccc[nH]1)C(=O)N2Cc1ccc(C(F)(F)F)cc1`: the growth in experiment [1] was 58.4%; in experiment [2], 90.9%; in experiment [3], 66%; in experiment [4], 45.1%; in experiment [5], 28.4%; in experiment [6] it was 91.2%. Besides, the growth in experiment [7] was 81.6%.
As to `CS(=O)(=O)O[C@@H]1C(=O)N(c2cc3c4ccccc4ccc3c3ccccc23)[C@H]1c1ccc(F)cn1`, the growth is 44.6% in experiment [1]; -26% (active) in experiment [2]; 22.5% in experiment [3]; 21.6% in experiment [4]; 14.3% in experiment [5]; 60.1% in experiment [6]. Also, in experiment [7], the growth was 23%.
Turning to `COc1cc(/C=C/C(=O)/C=C/c2cc3ccc(Cl)cc3n(Cc3ccccc3)c2=O)ccc1O`, the growth in experiment [1] was -19.2% (active); in experiment [2], -19.1% (active); in experiment [3] it was 3.39% (active); in experiment [4] it was 26.2%; in experiment [5] it was -82.6% (active); in experiment [6] it was -73.8% (active). The growth in experiment [7] was -52.3% (active).
`COc1cc(/C=C/CO)cc(OC)c1O[C@@H]1O[C@H](CO)[C@@H](O)[C@H](O)[C@H]1O`: the growth in experiment [1] was 104%; in experiment [2], 102%; in experiment [3], 94%; in experiment [4] it was 93.2%; in experiment [5], 95.8%; in experiment [6], 102%. Besides, the growth in experiment [7] is 105%.
For `Cc1c(Cl)cccc1NC(=O)c1sc2nc3c(cc2c1N)COCC3`, the growth in experiment [1] was 49.6%; in experiment [2], -20% (active); in experiment [3] it was 22.8%; in experiment [4] it was 16.4%; in experiment [5], 19.7%; in experiment [6] it was 65.1%. Besides, the growth in experiment [7] is 31.8%.
For `C#CC[C@@H]1C[C@]2(C)[C@H]3CC[C@@H]4[C@H]5[C@H](C(=C)C)CC[C@]5(C(=O)O)CC[C@@]4(C)[C@]3(C)CC[C@H]2C(C)(C)[C@H]1O`, the growth in experiment [1] is 29%; in experiment [2] it was 68.5%; in experiment [3], 33.1%; in experiment [4], 34.7%; in experiment [5], 9.2% (active); in experiment [6], 64.7%. Further, the growth in experiment [7] was 24.8%.
`COCCOC(=O)COc1ccc(OC)cc1`: the growth is 103% in experiment [1]; 89.8% in experiment [2]; 93.5% in experiment [3]; 97.3% in experiment [4]; 106% in experiment [5]; 111% in experiment [6]. Also, in experiment [7], the growth was 100%.
Take `CN(C)C(CNc1oc(-c2cccc3ccccc23)nc1C#N)c1ccco1` (stereo not drawn): the growth was 91.4% in experiment [1]; 97.4% in experiment [2]; 103% in experiment [3]; 87.8% in experiment [4]; 89.3% in experiment [5]; 105% in experiment [6]. Further, the growth in experiment [7] is 97.4%.
On to `N#C/C(=C/c1ccc(O)c([N+](=O)[O-])c1)c1nc(-c2ccc([N+](=O)[O-])cc2)cs1`, for which the growth in experiment [1] is 36.3%; in experiment [2], 40.2%; in experiment [3] it was 54.2%; in experiment [4], 25.8%; in experiment [5] it was 33.8%; in experiment [6] it was 30.4%. The growth in experiment [7] was 36%.
Turning to `Cc1cc(C)cc(Nc2nccc(-c3c(-c4ccc(F)cc4)ncn3C3CCNCC3)n2)c1`, the growth in experiment [1] is 17.7%; in experiment [2], -78.8% (active); in experiment [3] it was -28% (active); in experiment [4] it was -8.14% (active); in experiment [5], -98.8% (active); in experiment [6], -60.2% (active). In experiment [7], the growth was 11.8%.
Turning to `CCOc1ccccc1C(=O)/C=C/c1cc2ccccc2[nH]c1=O`, the growth in experiment [1] was -19.2% (active); in experiment [2], 5.11% (active); in experiment [3] it was 4.2% (active); in experiment [4], 3.4% (active); in experiment [5], -64.7% (active); in experiment [6] it was -97.6% (active). For the same molecule, in experiment [7], the growth was -45.3% (active).
For `COc1ccc(C(=O)c2cc(OC)c(OC)c(OC)c2)cc1OC(=O)CCl`, the growth was 16.2% in experiment [1]; -13.2% (active) in experiment [2]; 29.9% in experiment [3]; 15.9% in experiment [4]; 10.7% in experiment [5]; 26.3% in experiment [6]. Also, in experiment [7], the growth is 7.22% (active).
With `COc1cc2c(cc1OC)C(Sc1ccc(Cl)cc1)c1c(nc(N)c(C#N)c1N)O2` (stereo not drawn), the growth is 1.72% (active) in experiment [1]; -43.8% (active) in experiment [2]; -63.1% (active) in experiment [3]; -52.2% (active) in experiment [4]; -70.6% (active) in experiment [5]; -48.1% (active) in experiment [6]. For the same molecule, the growth in experiment [7] was -27.8% (active).

The record behind these values is PubChem BioAssay (NCI).
